Potency, activity change, negative = inhibition and outcome data for 5 molecules are collected here from PubChem BioAssay (NCATS).

SMILES strings stand for the structures. Several values for one entry are separate records, joined by “and”; a condition that tells them apart may be missing. Equal entries are not always repeated. Unmarked numbers belong to inactive results. Results filed as inconclusive are left out. Activity calls are given as the source filed them. Unless noted, the call rests on the fitted dose curve; in most records, active means well fitted curve in the direction sought with a large enough effect; inconclusive means small, poorly fitted or top-dose-only effect, or another doubt; inactive means no such curve, though single readings can be large; an effect the other way counts as inactive or inconclusive. Bounds are passed on as bounds.

Test [1] deals with Cytochrome P450 1A2 (Homo sapiens) (UniProt P05177). Nature of the test: p450-cyp1a2 (AID 410; calls by dose curve; further: potency means the concentration at half of the fitted maximal effect). In short, it runs like this:
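Luminescent readout of luciferin formed from Luciferin-ME by human CYP1A2; data normalized against complete inhibition by 57 uM furafylline. Enzyme 20nM, substrate 100uM at Km, 100mM KPO4 buffer, 60 min reaction at room temperature.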

For test [2], the target named is Glucocorticoid receptor (Homo sapiens) (UniProt P04150). Put plainly: GR-GFP Redistribution (AID 450;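 active means compounds whose dose series gives a full or clear partial fitted curve of increased nuclear translocation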; further: potency means the concentration at half of the fitted maximal effect). The conditions noted are these: U2OS GR-GFP nuclear translocation, laser cytometry, 2 h.
Test [3] has the same target. Nature of the test: GR-EFC Redistribution (AID 451; calls by dose curve; further: potency means the concentration at half of the fitted maximal effect). The conditions noted are these: CHO-K1 GR-EFC translocation, beta-gal luminescence, 2 h. In short, it runs like this: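 CHO-K1 cells stably expressing nuclear-localized β-gal enzyme acceptor and GR fused C-terminally to the enzyme donor fragment; ligand-driven nuclear translocation restores β-gal by complementation. Compounds titrated up to 46 uM final, 2 h at 37 °C; luminescence read.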

Test [4] has as its target Mitogen-activated protein kinase 10 (Mus musculus) (UniProt Q61831). Nature of the test: JNK3 AlphaScreen Assay (AID 530; active means well fitted curve in either direction with a large enough effect, not every such curve was filed as active;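 further: kinase came from lysate of stimulated human HepG2 cells; signal reports phosphorylation of biotinylated GST-cJun 1-79 at Ser73 with 10 µM ATP; on the % scale 0 is the no-effect control and ±100 the full control effect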). A digest of the protocol: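 Inhibitors reduce antibody binding to phosphorylated biotin-cJun, lowering AlphaScreen luminescence. Lysates from HepG2 cells pre-activated by IL-1beta plus TNF-alpha supplied JNK3; compounds were titrated.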
A general note: In Alpha technology, singlet oxygen from a donor bead excites a nearby acceptor bead.

The target of test [5] is 3',5'-cyclic-AMP phosphodiesterase 4B (Homo sapiens) (UniProt Q07343). Put plainly: qHTS Assay for Inhibitors of PDE-IV (AID 607; active means well fitted activation curve with a large enough effect in the main read-out, with a control signal flat, not every such curve was filed as active; further: % of control where 0% means no effect). A digest of the protocol:
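ACTOne HEK293 cells carry a modified cAMP-gated CNG channel and express endogenous PDE4; plated 1000 cells/well, compounds up to 22.9 uM final. Membrane-potential dye fluorescence (ex 535/em 590) was read; parental cells received 10 uM forskolin + 100 uM RO 20-1724.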
A general note: In qHTS, concentration-response curves come from the screen itself.

Test [6] addresses Ubiquitin carboxyl-terminal hydrolase 1 (Homo sapiens) (UniProt O94782). Nature of the test: Inhibitors of USP1/UAF1: Pilot qHTS (AID 504865).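 Further: rhodamine fluorescence freed from ubiquitin-rhodamine substrate followed over time; top concentration of the series differs between compounds; on the % scale 0 is the no-effect control and ±100 the full control effect; nearly all actives have a fitted effect of over 35% in size.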 In short, it runs like this:
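Enzyme-free wells gave the negative control, while test wells held 1nM USP1/UAF1 preincubated with compound for 15 min at room temperature. Ub-Rho at 150nM final started the reaction, and fluorescence at 480/540 nm was recorded kinetically.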

Test [7] concerns the target DNA dC->dU-editing enzyme APOBEC-3G (Homo sapiens) (UniProt Q9HC16). Put plainly: qHTS for inhibitors of Vif-A3G interactions: Validation (AID 588379). Further: 0% is about no effect. In short, it runs like this:
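HeLa cells stably expressing Vif and A3G-eYFP, 700 cells/well, incubated overnight at 37 deg C, then exposed to compound overnight at 37 deg C. Inhibition of Vif-mediated degradation read as increased yellow fluorescence (Ex 488/Em 500-530) by laser-scanning cytometry.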

Test [8] relates to Zika virus NS2B-NS3 protease. Put plainly: Primary screen GU AMC qHTS for Zika virus inhibitors (AID 1347154).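 Further: 0% = no-inhibitor control and -100% = no-enzyme control; nearly all actives have a fitted effect of over 70% in size.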 A digest of the protocol:
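Unlinked Zika NS2B hydrophilic domain/NS3 protease domain noncovalent complex (25 nM final) in 10 mM Tris-HCl pH 8.0, 0.01% Tween 20, with AMC peptide substrate. Fluorescence (ex 340, em 450 nm) change over 15 min, room temperature; percent inhibition fitted to 4-parameter Hill equation.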

The nature of test [9]: Primary qHTS for small molecule stabilizers of the endoplasmic reticulum resident proteome: Secreted ER Calcium Modulated Protein (SERCaMP) assay (AID 1508630). Further: on the % scale 0 is the no-effect control and ±100 the full control effect. In short, it runs like this: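 GLuc-SERCaMP-expressing SH-SY5Y cells, pretreated 16 h with compound, are challenged with thapsigargin to empty ER calcium stores; after 4 h, coelenterazine is added directly to the medium and luminescence is imaged.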

Test [10] has as its target Glutathione peroxidase 1 (Homo sapiens) (UniProt P07203). Put plainly: Primary qHTS Assay for Inhibitors of Recombinant Selenoprotein Glutathione Peroxidase 1 (GPX1) (AID 1845191). Further: nearly all actives have a fitted effect of over 65% in size. A digest of the protocol: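 Recombinant GPX1 (10 nM final) was preincubated with compound for 30 min at room temperature, then reacted with 1 mM GSH, 0.5 mM CHP, 0.5 mM NADPH and 100 nM glutathione reductase; NADPH fluorescence (340/450 nm) was read at 0 and 15 min.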

For test [11], the target named is Rap guanine nucleotide exchange factor 3 (Homo sapiens) (UniProt O95398). Put plainly: Confirmatory qHTS for agonist of cAMP-regulated guanine nucleotide exchange factor 3 (EPAC1) (AID 1645881).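 Further: EPAC1 catalysed release of BODIPY-GDP from Rap1B seen as fluorescence loss; 100% = effect of cAMP agonist control; nearly all actives have a fitted effect of over 75% in size.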
In test [12] the target is Rap guanine nucleotide exchange factor 4 (Homo sapiens) (UniProt Q8WZA2). Nature of the test: Confirmatory qHTS for agonist of cAMP-regulated guanine nucleotide exchange factor 4 (EPAC2) (AID 1645884).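 Further: nucleotide exchange releases bodipy-GDP from Rap1 and this lowers its fluorescence; on the % scale 0 is the no-effect control and ±100 the full control effect; nearly all actives have a fitted effect of over 65% in size.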
A short description of test [13]: AP1 Signaling Pathway (AID 357; active means well fitted curve in either direction with a large enough effect, not every such curve was filed as active; further: on the % scale 0 is the no-effect control and ±100 the full control effect). The conditions noted are these: ME-180 (cervical carcinoma) AP-1-bla reporter, EGF-induced, beta-lactamase ratio, 5 h; at 38 µM (top of the series). In short, it runs like this:
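ME-180 cells with beta-lactamase reporter under AP-1 response element, stimulated with EC50 EGF; compounds tested in titration series, 5 h at 37 °C. CCF4 substrate added 2.5 h at room temperature; 460/530 nm emission ratio gave %activity and AC50.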

Test [14] in a line: NFAT Signaling Pathway (AID 444; active means well fitted curve in either direction with a large enough effect, not every such curve was filed as active;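 further: carbachol stimulus at about its EC50 of 1 µM final; on the % scale 0 is the no-effect control and ±100 the full control effect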). The conditions noted are these: Jurkat NFAT-bla M1, carbachol, beta-lactamase ratio, 5 h; at 38 µM (top of the series). A digest of the protocol: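 Jurkat cells carrying an NFAT-driven β-lactamase reporter and co-transfected muscarinic M1 receptor were treated with compound plus carbachol (1 uM final, an EC50 level) for 5 h at 37 °C. CCF4 loading followed for 1 h at RT; 460/530 nm ratio gave %activity.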

In test [15] the target is Guanine nucleotide-binding protein G(i) subunit alpha-1 (Homo sapiens) (UniProt P63096). Nature of the test: qHTS Assay for Inhibitors of RGS12 GoLoco Motif Activity (Green Fluorophore) (AID 879).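 Further: 0% = labeled peptide with Gαi1 and full inhibition = labeled peptide alone without protein; negative values mean loss of peptide binding seen as reduced polarization.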 A digest of the protocol:
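Fluorescence polarization assay: 50 nM Gαi1 with 10 nM FITC-labeled RGS12 GoLoco peptide in 10 mM Tris pH 7.5, 150 mM NaCl, 0.1 mM GDP, 0.05% NP40, 10 min at room temperature with compound.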

Test [16] addresses Cytochrome P450 2C9 (Homo sapiens) (UniProt P11712). Put plainly: qHTS Assay for Inhibitors and Substrates of Cytochrome P450 2C9 (AID 883). Further: on the % scale 0 is the no-effect control and ±100 the full control effect; nearly all actives have a fitted effect of over 60% in size. In short, it runs like this:
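Human CYP2C9 (10nM) hydroxylated Luciferin-H (100uM, at its KM) to luciferin in 25mM KPO4. Compound was preincubated 10 min at 37C, then NADPH regeneration started a 60 min reaction at 37C. Luminescence was read after detection reagent, normalized to 57uM sulphaphenazole.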

Test [17] has as its target Cytochrome P450 3A4 (Homo sapiens) (UniProt P08684). Put plainly: qHTS Assay for Inhibitors and Substrates of Cytochrome P450 3A4 (AID 884). Further: potency means the concentration at half of the fitted maximal effect; nearly all actives have a fitted effect of over 50% in size. A digest of the protocol: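 20 nM human CYP3A4 with 25 uM Luciferin-PPXE (at KM) in 200 mM KPO4, preincubated 10 min with compound; NADPH regeneration started a 60 min RT reaction. Luciferin detected by luminescence, normalized to 57 uM ketoconazole as full inhibition.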

The target is the same in test [18]. Nature of the test: qHTS Assay for Activators of Cytochrome P450 3A4 (AID 885). Further: nearly all actives have a fitted effect of over 65% in size. A digest of the protocol:
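20nM CYP3A4 + 25uM Luciferin-PPXE (=KM), 200mM KPO4; cpd 10 min RT; NADPH regen, 60 min RT; stop w/ detection buffer, 20 min; luminescence. Normalized to 57 uM ketoconazole.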

For test [19], the target named is Cytochrome P450 2D6 (Homo sapiens) (UniProt P10635). Nature of the test: qHTS Assay for Inhibitors and Substrates of Cytochrome P450 2D6 (AID 891).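 Further: luciferin methyl ether substrate demethylated by CYP2D6 with NADPH regeneration; on the % scale 0 is the no-effect control and ±100 the full control effect; nearly all actives have a fitted effect of over 60% in size.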 A digest of the protocol: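 Human CYP2D6 (5 nM) with 30 uM Luciferin-ME EGE (at Km) in 100 mM KPO4, compound preincubated 10 min, then NADPH regeneration system for 60 min at room temperature. Luciferin read by luminescence; normalized to 1.43 uM quinidine.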

Test [20] has as its target Cytochrome P450 2C19 (Homo sapiens) (UniProt P33261). Nature of the test: qHTS Assay for Inhibitors and Substrates of Cytochrome P450 2C19 (AID 899). Further: on the % scale 0 is the no-effect control and ±100 the full control effect; nearly all actives have a fitted effect of over 60% in size. A digest of the protocol: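 Human CYP2C19 (5nM) with Luciferin-H EGE at 10uM (its KM) in 50mM KPO4 was preincubated with compound for 10 min at 37C. NADPH regeneration started a 60 min 37C reaction. Luciferin was read by luminescence, normalized to 57uM ketoconazole.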

Test [21] is described as follows: qHTS Assay for Identification of Small Molecule Agonists for Thrombopoietin (TPO) Signaling Pathway (AID 917). Further: on the % scale 0 is the no-effect control and ±100 the full control effect. In short, it runs like this: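 IL-3-dependent murine pro-B Ba/F3 cells, stably transfected with human TPO receptor and GpIIb-promoter luciferase, are incubated 24 hrs at 37 C with test compound and 26 pM TPO; luciferase signal is read after 10 min at room temperature.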

For test [22], the target named is Muscarinic acetylcholine receptor M1 (Rattus norvegicus) (UniProt P08482). Put plainly: qHTS Assay for Antagonists of Acetylcholine Muscarinic M1 Receptor: Kinetic Measurement of Intracellular Calcium Response (AID 943). Further: potency means the concentration at half of the fitted maximal effect; nearly all actives have a fitted effect of over 75% in size. A digest of the protocol: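 Rat M1-CHO cells, 2000/well, overnight → Fluo-4 no-wash dye with probenecid, 1 h 37C → compound 10 min, room temp → basal read 6 s → carbachol EC80 (100 nM) → 4 min kinetic read; peak/basal.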

Test [23] addresses Pyruvate kinase (Leishmania mexicana) (UniProt Q27686). Put plainly: qHTS Validation Assay for Inhibitors of Leishmania Mexicana Pyruvate Kinase (AID 945).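 Further: 0% = DMSO only neutral control wells.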 A digest of the protocol: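 Read-out: luminescence from PKLight stop/detection reagent, data normalized to DMSO. Reaction: 0.2 nM E451W LmPYK, 0.5 mM PEP, 0.1 mM ADP, pH 7.2, 1 h room temperature.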
In test [24] the target is Alpha-galactosidase A (Homo sapiens) (UniProt P06280). Put plainly: Counterscreen for Glucocerebrosidase Inhibitors: qHTS Assay for Human alpha-Galactosidase at pH 4.5 (AID 992). Further: 0% is about no effect. A digest of the protocol:
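Enzyme at 2 nM final was combined with compound (0.7 nM to 77 uM) and 80 uM 4-methylumbelliferyl alpha-D-galactopyranoside in 50 mM citric acid, 0.005% Tween-20, pH 4.5. After 20 min at room temperature, fluorescence was read (Ex 365/Em 440 nm); AC50 came from Hill fits.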
(In general: Counterscreens check selectivity or assay interference.)

For test [25], the target named is alpha-glucosidase (Oryza sativa, rice) (UniProt Q653V4). Put plainly: Counterscreen for Glucocerebrosidase Inhibitors: qHTS Assay for Rice alpha-Glucosidase at pH 5.0 (AID 997).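 Further: 0% = full activity with enzyme and -100% = basal without enzyme.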 In short, it runs like this: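 Rice alpha-glucosidase (4 nM final) with 400 uM 4-methylumbelliferyl-alpha-D-glucopyranoside in citrate buffer pH 5.0, 20 min at room temperature, stopped at pH 10; fluorescence 365/440 nm, compounds 0.7 nM–77 uM, AC50 from Hill fits.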

Chain of Cytochrome P450 1A2 (Homo sapiens) (P05177 whole entry, looked up): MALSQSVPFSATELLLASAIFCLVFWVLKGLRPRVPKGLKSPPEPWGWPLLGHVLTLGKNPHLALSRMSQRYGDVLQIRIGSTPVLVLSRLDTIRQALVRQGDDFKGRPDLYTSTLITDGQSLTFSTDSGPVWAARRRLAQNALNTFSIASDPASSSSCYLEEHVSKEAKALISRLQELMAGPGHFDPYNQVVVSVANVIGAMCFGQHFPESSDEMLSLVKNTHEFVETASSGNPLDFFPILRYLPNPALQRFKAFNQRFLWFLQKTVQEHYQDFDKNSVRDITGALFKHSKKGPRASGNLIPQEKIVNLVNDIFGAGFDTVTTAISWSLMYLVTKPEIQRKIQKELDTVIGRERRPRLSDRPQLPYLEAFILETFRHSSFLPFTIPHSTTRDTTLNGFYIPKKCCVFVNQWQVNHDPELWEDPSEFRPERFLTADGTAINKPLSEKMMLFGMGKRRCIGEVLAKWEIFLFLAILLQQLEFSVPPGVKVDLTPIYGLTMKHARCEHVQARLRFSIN
Chain of 3',5'-cyclic-AMP phosphodiesterase 4B (Homo sapiens) (Q07343 whole entry, looked up): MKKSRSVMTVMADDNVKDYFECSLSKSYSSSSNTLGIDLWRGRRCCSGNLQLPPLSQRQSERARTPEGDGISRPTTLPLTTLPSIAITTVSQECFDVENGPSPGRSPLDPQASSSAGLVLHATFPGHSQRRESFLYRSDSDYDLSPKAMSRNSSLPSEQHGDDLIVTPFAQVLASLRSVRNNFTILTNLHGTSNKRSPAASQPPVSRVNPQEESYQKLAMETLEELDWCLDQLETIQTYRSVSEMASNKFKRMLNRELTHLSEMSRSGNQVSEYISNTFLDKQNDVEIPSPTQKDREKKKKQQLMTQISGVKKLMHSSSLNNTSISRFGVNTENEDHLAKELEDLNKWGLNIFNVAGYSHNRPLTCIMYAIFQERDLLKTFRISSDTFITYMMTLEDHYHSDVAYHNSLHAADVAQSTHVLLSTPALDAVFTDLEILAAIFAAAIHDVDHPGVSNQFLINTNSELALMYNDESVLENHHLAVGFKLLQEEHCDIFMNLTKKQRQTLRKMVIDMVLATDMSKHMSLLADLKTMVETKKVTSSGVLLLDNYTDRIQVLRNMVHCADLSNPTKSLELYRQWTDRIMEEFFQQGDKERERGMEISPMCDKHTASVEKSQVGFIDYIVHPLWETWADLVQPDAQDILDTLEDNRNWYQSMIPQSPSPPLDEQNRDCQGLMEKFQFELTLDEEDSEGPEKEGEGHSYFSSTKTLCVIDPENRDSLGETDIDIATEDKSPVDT
Chain of Glucocorticoid receptor (Homo sapiens) (P04150 whole entry, looked up, the tested form may be a part): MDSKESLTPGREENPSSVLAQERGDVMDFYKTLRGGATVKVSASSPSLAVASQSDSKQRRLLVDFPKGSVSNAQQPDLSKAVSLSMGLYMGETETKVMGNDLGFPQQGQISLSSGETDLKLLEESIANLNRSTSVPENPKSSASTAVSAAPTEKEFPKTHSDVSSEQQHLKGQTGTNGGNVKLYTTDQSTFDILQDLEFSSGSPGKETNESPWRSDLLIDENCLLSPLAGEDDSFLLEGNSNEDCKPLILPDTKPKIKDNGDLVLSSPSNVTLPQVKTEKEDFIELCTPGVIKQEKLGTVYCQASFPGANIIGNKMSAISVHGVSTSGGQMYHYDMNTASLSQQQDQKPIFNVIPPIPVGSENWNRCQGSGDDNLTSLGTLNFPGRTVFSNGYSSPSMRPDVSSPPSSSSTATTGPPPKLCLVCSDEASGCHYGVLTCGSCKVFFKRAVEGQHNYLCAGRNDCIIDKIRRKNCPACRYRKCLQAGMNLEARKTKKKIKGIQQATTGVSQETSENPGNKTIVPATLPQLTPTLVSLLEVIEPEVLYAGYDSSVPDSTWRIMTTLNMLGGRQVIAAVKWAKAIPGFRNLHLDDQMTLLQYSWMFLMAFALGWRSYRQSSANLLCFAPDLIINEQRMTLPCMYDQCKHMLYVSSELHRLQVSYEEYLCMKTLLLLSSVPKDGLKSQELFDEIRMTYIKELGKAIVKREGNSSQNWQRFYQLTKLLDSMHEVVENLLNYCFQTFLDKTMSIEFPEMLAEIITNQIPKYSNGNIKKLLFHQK
Chain of DNA dC->dU-editing enzyme APOBEC-3G (Homo sapiens) (Q9HC16 whole entry, looked up): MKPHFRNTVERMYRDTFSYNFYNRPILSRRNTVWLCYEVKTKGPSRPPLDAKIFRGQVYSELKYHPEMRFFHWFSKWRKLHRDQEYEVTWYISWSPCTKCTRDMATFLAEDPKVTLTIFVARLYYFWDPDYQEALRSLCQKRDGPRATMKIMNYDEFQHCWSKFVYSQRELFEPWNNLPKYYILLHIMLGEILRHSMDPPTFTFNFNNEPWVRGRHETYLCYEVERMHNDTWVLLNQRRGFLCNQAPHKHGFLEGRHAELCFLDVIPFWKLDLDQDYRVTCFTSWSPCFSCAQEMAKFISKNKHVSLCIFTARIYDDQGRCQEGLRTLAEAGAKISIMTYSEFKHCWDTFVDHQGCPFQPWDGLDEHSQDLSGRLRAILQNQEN
Chain of Cytochrome P450 3A4 (Homo sapiens) (P08684 whole entry, looked up): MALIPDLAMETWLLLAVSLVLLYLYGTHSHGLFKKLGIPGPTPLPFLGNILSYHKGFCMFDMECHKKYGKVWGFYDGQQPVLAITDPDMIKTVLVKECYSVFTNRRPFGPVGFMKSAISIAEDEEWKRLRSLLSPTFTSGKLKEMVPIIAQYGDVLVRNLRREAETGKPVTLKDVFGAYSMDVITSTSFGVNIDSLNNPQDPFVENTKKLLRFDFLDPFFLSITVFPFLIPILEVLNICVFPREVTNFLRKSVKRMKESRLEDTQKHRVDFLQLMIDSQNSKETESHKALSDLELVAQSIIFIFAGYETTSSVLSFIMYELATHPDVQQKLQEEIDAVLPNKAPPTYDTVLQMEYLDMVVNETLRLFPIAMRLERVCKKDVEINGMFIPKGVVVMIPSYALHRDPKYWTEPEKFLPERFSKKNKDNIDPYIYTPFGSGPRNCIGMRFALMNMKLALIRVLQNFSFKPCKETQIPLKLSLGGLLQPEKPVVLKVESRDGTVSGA
Chain of Ubiquitin carboxyl-terminal hydrolase 1 (Homo sapiens) (O94782 whole entry, looked up): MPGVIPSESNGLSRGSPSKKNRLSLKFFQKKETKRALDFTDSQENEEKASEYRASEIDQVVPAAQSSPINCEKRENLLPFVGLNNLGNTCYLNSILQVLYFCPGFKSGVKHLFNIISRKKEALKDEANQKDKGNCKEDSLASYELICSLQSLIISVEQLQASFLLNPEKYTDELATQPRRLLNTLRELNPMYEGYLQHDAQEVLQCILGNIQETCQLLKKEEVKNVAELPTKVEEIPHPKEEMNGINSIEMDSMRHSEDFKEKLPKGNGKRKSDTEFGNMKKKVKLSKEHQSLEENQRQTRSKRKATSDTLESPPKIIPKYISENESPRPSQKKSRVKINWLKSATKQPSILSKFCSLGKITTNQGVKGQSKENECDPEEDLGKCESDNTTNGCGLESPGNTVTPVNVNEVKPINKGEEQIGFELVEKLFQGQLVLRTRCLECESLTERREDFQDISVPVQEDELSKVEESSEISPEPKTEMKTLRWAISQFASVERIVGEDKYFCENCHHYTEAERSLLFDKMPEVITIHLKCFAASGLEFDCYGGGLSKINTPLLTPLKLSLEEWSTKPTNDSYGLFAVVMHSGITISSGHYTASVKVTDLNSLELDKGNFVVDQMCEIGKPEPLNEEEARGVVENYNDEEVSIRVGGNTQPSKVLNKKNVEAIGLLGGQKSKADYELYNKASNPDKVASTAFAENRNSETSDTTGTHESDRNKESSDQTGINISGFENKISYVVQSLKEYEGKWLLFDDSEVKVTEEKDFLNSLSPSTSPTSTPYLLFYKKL
Chain of Cytochrome P450 2C9 (Homo sapiens) (P11712 whole entry, looked up): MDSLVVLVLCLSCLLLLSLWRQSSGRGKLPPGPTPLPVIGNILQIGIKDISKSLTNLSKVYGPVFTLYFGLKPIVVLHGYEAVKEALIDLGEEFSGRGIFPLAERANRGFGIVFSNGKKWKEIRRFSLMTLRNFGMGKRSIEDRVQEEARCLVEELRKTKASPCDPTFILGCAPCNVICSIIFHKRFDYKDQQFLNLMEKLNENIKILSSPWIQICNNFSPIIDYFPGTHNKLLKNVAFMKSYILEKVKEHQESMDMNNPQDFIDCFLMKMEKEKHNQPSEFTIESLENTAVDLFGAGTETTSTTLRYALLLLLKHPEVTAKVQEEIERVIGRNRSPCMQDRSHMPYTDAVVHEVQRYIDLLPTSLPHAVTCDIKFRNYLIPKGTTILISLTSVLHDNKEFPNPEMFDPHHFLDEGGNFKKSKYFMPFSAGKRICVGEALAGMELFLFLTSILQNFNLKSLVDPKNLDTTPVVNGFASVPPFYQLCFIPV
Chain of Alpha-galactosidase A (Homo sapiens) (P06280 whole entry, looked up): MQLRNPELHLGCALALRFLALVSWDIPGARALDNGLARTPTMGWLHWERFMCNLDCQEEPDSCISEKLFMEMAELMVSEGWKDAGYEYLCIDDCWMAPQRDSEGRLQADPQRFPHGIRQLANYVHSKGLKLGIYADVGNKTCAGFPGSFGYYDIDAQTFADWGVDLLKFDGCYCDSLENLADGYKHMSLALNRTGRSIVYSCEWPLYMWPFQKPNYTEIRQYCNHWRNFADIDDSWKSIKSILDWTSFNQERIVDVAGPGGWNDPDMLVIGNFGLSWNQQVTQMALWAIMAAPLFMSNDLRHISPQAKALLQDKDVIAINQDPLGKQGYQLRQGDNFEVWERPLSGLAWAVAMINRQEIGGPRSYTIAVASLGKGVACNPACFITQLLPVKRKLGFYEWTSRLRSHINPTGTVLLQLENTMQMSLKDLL
Chain of Guanine nucleotide-binding protein G(i) subunit alpha-1 (Homo sapiens) (P63096 whole entry, looked up): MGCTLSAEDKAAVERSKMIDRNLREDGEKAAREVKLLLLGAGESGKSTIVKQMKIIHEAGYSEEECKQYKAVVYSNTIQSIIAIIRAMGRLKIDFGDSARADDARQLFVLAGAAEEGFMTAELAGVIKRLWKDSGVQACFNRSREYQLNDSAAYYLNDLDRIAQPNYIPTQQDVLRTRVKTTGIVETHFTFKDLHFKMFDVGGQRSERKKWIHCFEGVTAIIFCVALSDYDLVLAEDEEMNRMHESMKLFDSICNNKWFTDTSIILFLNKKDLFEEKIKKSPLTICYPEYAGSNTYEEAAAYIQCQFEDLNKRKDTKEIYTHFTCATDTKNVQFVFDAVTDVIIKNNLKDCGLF

Take `O=C(NCCN1CCCCC1)c1ccc(I)cc1`: the Potency in test [1] is 25.1 µM (active); in [2], over 46 µM; in test [3] it was over 46 µM. Also, the Potency result in test [4], in test [5], in [6], in test [7], in test [8] and in test [9] was “inactive” in each case.

Consider `CCCCCCCCCCCCCCCC(=O)N[C@H](CN1CCOCC1)[C@H](O)c1ccccc1`, for which the results for the activity change, negative = inhibition in test [8] and in test [9] were 6.98% [at 6.83 µM] and 2.84% [at 3.88 µM], respectively. Besides, the Potency entry in [10] is “inactive”.

With `CC(C)[C@H](CO)Nc1nc(Nc2cc(N)cc(Cl)c2)c2ncn(C(C)C)c2n1`, the results for the Potency in test [1], in test [2] and in test [3] were 0.501 µM (active), over 46 µM and over 46 µM, respectively. Moreover, the Potency result in test [4], in test [7], in [8] and in test [9] was “inactive” throughout. Besides, the molecule was classed as inactive in [11] and in [12].

For `CCCCNC(=O)[C@@H]1Cc2ccccc2N1C(=O)[C@H](N)CC`, the Potency in test [1] is 20 µM (active); in test [2], over 46 µM; in test [3], over 46 µM. Also, the Potency entry in [4], in test [6], in test [7], in test [8] and in test [9] was “inactive” throughout.

Consider `CC#CCOC(=O)c1c(C)nc2sc3c(c2c1N)CC[C@@H](O)C3`, for which the activity change, negative = inhibition is -15.6% in test [13] and -25.8% in [14]. For the same molecule, the Potency is 398 nM (active) and 25.1 nM (active) in [1]; over 46 µM in [2]; over 46 µM in [3]; 3.16 µM (active) in test [17]; 5.01 µM (active) in test [22]. The Potency entry in [4], in [5], in test [16], in test [18], in test [19] and in [20] was “inactive” throughout. The Potency entry in [21], in test [23], in test [7], in test [8] and in [9] was “inactive” in each case. Further, the outcome in test [15], in test [24] and in test [25] was inactive.
